Source: PubChem BioAssay (NCI)
The panel holds about 83,000 compounds, 20% with a hit somewhere; the sample as a whole holds those more often.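 Percent growth is the endpoint: 0 to 100 indicates growth inhibition (40 means 60% inhibition), 0 means no net growth, and negative values indicate cell death.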 Values without a mark were called inactive. Active and inactive are the calls of the source. Rule for the calls: active = growth percent below 10; inactive = the rest.

test system: ACHN renal; experiment: NCI-60 one-dose screen, 48 h (100 = growth as untreated, 0 = no growth, -100 = all killed); details: 10 µM unless noted

SMILES	growth
COc1ccc(Cn2cc3c(c2-c2ccccc2)CCc2cnoc2-3)cc1OC	57.7%
Cc1ccc2c(O)c(O)cc(NC(C)CCCN)c2n1 (stereo not given)	108%
CC(C)(C)c1ccc([I+]c2ccc(C(C)(C)C)cc2)cc1	47.3%
COC(=O)/C(Br)=C/c1c[nH]c2ccc(Br)cc12	86.7%
COC(=O)c1ccc2[nH]c(O)c(C(=Nc3ccc(N(C)C(=O)CN4CCN(C)CC4)cc3)c3cccc(OC)c3)c2c1	6.22% (active)
C#CCCCCCCC[C@@H]1OC(=O)[C@H]([C@@H](C)CC)NC(=O)[C@@H]([C@@H](C)CC)NC(=O)CC(=O)[C@@H]1C	86.8%
COC(=O)c1ccc2[nH]c(O)c(C(=Nc3ccc(N(C)C(=O)CN4CCN(C)CC4)cc3)c3ccc(C)cc3)c2c1	-61.1% (active)
COC(=O)C(C)[C@H]1CC[C@@H]2[C@]1(C)CC=C1[C@]23C=C[C@]2(C[C@@H](OC(C)=O)CC[C@]12C)C(C(=O)OC)C3C(=O)OC (stereo not given in full)	112%
Cc1nc2c(nnn2-c2ccccc2)c2nc(-c3ccccc3)oc(=O)c12	105%
CC(O)C(N)=O (stereo not given)	104%
Nc1nc2c(c3cnccc13)C(c1cccc(Cl)c1)Cc1cnccc1-2 (stereo not given)	15%
CC(=O)OCC1O[C@@H](OC(C)=O)[C@@H](NC(=O)NS(=O)(=O)c2ccccc2)C(OC(C)=O)[C@@H]1OC(C)=O (stereo not given in full)	104%
CCOC(=O)c1ccc2n1CCCc1cnc(NC(C)=O)nc1-2	99.3%
CCCCCCCCCCCCCCCCCC1=NCCN1CCNC(C)=O	91.4%
Clc1ccc(N/N=C(/c2ccccc2)c2ccccn2)nc1	24.1%
COc1ccc(-n2nnnc2-c2cn[nH]c2C(F)(F)F)cc1	99.3%
COc1cc2ncnc(-n3ncc4cc(NC(=O)Nc5ccc(Cl)c(Cl)c5)ccc43)c2cc1OC	-61.6% (active)
CCOC(=O)c1c(C)oc2ncnc(Nc3ccc(C(=O)NCCc4ccccc4)cc3)c12	88.7%
CC(=O)/C(=C/c1ccc(-c2ccccc2)cc1)C(=O)c1ccccc1	88.3%
N=C(N)c1ccc(-c2ccc(-c3ccc(F)cc3)s2)cc1	-91.8% (active)

SMILES	growth
NC(=O)CC(NC(=O)COc1ccc(Cl)cc1Cl)C(=O)O (stereo not given)	109%
Cc1nc(NC(=O)NC2CCCCC2)sc1C(=O)NN	97.8%
CCOC(=O)C1=C(C(F)(F)F)NC(=S)NC1CN1C(=O)c2ccccc2C1=O (stereo not given)	105%
NC(=O)c1c(Nc2ccccc2)nn2cc(-c3nc4ccccc4s3)c(N)nc12	96.3%
O=C(/C=C/c1ccc(Br)cc1)c1ccccc1	100%
Cc1c(O)c(N=Nc2ccc(C(=O)O)c(O)c2)c2ccccc2c1O	97.6%
COc1ccc2c(c1)/C(=C/c1c(-c3cc(OC)c(OC)c(OC)c3)nc3sccn13)C(=O)N2	100%
CCOC(=O)c1cc(C(=O)c2ccc(Br)cc2)n2cc(C)cc(C)c12	104%
COc1cccc(Cn2cc3c(c2)-c2oncc2CC3)c1	42.7%
CCCCCSc1ccc2nc(NC(=O)OCC)sc2c1	39.7%
COc1ccc(C2C3(C#N)C(N)=NC(=C(C#N)C#N)C23C#N)cc1OC (stereo not given)	106%
CCCCCCCCCCCCCCCC[n+]1cccc(C#N)c1	39.2%
CC(C)OC(=O)c1ccc2n1CCCc1cnc(Nc3ccccc3)nc1-2	74.8%
COc1cc(Cn2ccc3c2-c2oncc2CC3)cc(OC)c1	47.2%
COC(=O)c1ccc(C(=Nc2ccc(N(C)C(=O)CN3CCN(C)CC3)cc2)c2c(O)[nH]c3ccc(C(=O)OC)cc23)cc1	18.6%
COc1cccc2c1nc1cccc(OC)c1[n+]2[O-]	2.52% (active)
CC(=O)NNC(=O)c1sc(NC(C)=O)nc1C	106%
CCOC(=O)NNc1[nH]c(-c2ccc(OC)cc2)cc1C#N	81.2%
COc1cc(N)c2nccc(C)c2c1OC	110%
CCOC(=O)c1c2c(cn1Cc1ccccc1)-c1oncc1CC2	94.1%

test system: CAKI-1 renal; experiment: as above; details: 10 µM unless noted

SMILES	growth
COc1ccc(Cn2cc3c(c2-c2ccccc2)CCc2cnoc2-3)cc1OC	18.9%
Cc1ccc2c(O)c(O)cc(NC(C)CCCN)c2n1 (stereo not given)	87.4%
CC(C)(C)c1ccc([I+]c2ccc(C(C)(C)C)cc2)cc1	87.6%
COC(=O)/C(Br)=C/c1c[nH]c2ccc(Br)cc12	69.1%
COC(=O)c1ccc2[nH]c(O)c(C(=Nc3ccc(N(C)C(=O)CN4CCN(C)CC4)cc3)c3cccc(OC)c3)c2c1	2.55% (active)
C#CCCCCCCC[C@@H]1OC(=O)[C@H]([C@@H](C)CC)NC(=O)[C@@H]([C@@H](C)CC)NC(=O)CC(=O)[C@@H]1C	69.8%
COC(=O)c1ccc2[nH]c(O)c(C(=Nc3ccc(N(C)C(=O)CN4CCN(C)CC4)cc3)c3ccc(C)cc3)c2c1	-41.6% (active)
COC(=O)C(C)[C@H]1CC[C@@H]2[C@]1(C)CC=C1[C@]23C=C[C@]2(C[C@@H](OC(C)=O)CC[C@]12C)C(C(=O)OC)C3C(=O)OC (stereo not given in full)	94.7%
Cc1nc2c(nnn2-c2ccccc2)c2nc(-c3ccccc3)oc(=O)c12	93.8%
CC(O)C(N)=O (stereo not given)	95.6%
Nc1nc2c(c3cnccc13)C(c1cccc(Cl)c1)Cc1cnccc1-2 (stereo not given)	25.2%
CC(=O)OCC1O[C@@H](OC(C)=O)[C@@H](NC(=O)NS(=O)(=O)c2ccccc2)C(OC(C)=O)[C@@H]1OC(C)=O (stereo not given in full)	94.9%
CCOC(=O)c1ccc2n1CCCc1cnc(NC(C)=O)nc1-2	92.1%
CCCCCCCCCCCCCCCCCC1=NCCN1CCNC(C)=O	87.6%
Clc1ccc(N/N=C(/c2ccccc2)c2ccccn2)nc1	36.2%
COc1ccc(-n2nnnc2-c2cn[nH]c2C(F)(F)F)cc1	92.5%
COc1cc2ncnc(-n3ncc4cc(NC(=O)Nc5ccc(Cl)c(Cl)c5)ccc43)c2cc1OC	8.96% (active)
CCOC(=O)c1c(C)oc2ncnc(Nc3ccc(C(=O)NCCc4ccccc4)cc3)c12	92.6%
CC(=O)/C(=C/c1ccc(-c2ccccc2)cc1)C(=O)c1ccccc1	91.3%
N=C(N)c1ccc(-c2ccc(-c3ccc(F)cc3)s2)cc1	-95.1% (active)

SMILES	growth
NC(=O)CC(NC(=O)COc1ccc(Cl)cc1Cl)C(=O)O (stereo not given)	101%
Cc1nc(NC(=O)NC2CCCCC2)sc1C(=O)NN	132%
CCOC(=O)C1=C(C(F)(F)F)NC(=S)NC1CN1C(=O)c2ccccc2C1=O (stereo not given)	88.3%
NC(=O)c1c(Nc2ccccc2)nn2cc(-c3nc4ccccc4s3)c(N)nc12	86.2%
O=C(/C=C/c1ccc(Br)cc1)c1ccccc1	101%
Cc1c(O)c(N=Nc2ccc(C(=O)O)c(O)c2)c2ccccc2c1O	84.5%
COc1ccc2c(c1)/C(=C/c1c(-c3cc(OC)c(OC)c(OC)c3)nc3sccn13)C(=O)N2	67.3%
CCOC(=O)c1cc(C(=O)c2ccc(Br)cc2)n2cc(C)cc(C)c12	82.1%
COc1cccc(Cn2cc3c(c2)-c2oncc2CC3)c1	13.9%
CCCCCSc1ccc2nc(NC(=O)OCC)sc2c1	27.6%
COc1ccc(C2C3(C#N)C(N)=NC(=C(C#N)C#N)C23C#N)cc1OC (stereo not given)	86.9%
CCCCCCCCCCCCCCCC[n+]1cccc(C#N)c1	73%
CC(C)OC(=O)c1ccc2n1CCCc1cnc(Nc3ccccc3)nc1-2	65.6%
COc1cc(Cn2ccc3c2-c2oncc2CC3)cc(OC)c1	23.3%
COC(=O)c1ccc(C(=Nc2ccc(N(C)C(=O)CN3CCN(C)CC3)cc2)c2c(O)[nH]c3ccc(C(=O)OC)cc23)cc1	11.9%
COc1cccc2c1nc1cccc(OC)c1[n+]2[O-]	52.8%
CC(=O)NNC(=O)c1sc(NC(C)=O)nc1C	115%
CCOC(=O)NNc1[nH]c(-c2ccc(OC)cc2)cc1C#N	121%
COc1cc(N)c2nccc(C)c2c1OC	98.4%
CCOC(=O)c1c2c(cn1Cc1ccccc1)-c1oncc1CC2	82.8%
